The values below come from PubChem BioAssay AID2058 (Sanford-Burnham Center for Chemical Genomics, 2009).

In all, about 290,000 compounds went through this assay and about 150 (0.052%) were called active. The full list was thinned out, with actives kept by preference. Results with a measured potency or affinity are listed apart. Unmarked numbers belong to inactive results.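 How the source made its calls: active means inhibition of at least 50% with at least 30 cells and total cytoplasm GFP at most 10,000,000; inconclusive means under 30 cells or total GFP of 10,000,000 plus; inactive means the rest.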

Chain of G-protein coupled receptor 35 (Homo sapiens) (Q9HC97 whole entry, looked up): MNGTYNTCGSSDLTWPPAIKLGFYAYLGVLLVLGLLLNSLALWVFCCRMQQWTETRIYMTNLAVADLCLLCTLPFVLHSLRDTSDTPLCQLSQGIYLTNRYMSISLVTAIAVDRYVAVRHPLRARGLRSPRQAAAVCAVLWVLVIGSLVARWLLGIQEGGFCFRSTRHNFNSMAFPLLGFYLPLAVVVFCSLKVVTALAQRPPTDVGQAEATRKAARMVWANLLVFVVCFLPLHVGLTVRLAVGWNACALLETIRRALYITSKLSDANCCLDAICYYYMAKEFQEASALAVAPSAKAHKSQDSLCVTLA

This test concerns the target G-protein coupled receptor 35 (Homo sapiens) (UniProt Q9HC97). Description: inhibition of zaprinast-stimulated GPR35 beta-arrestin translocation – imaging, U2OS, beta-arrestin-GFP, zaprinast agonist, primary screen (AID 2058). The settings on record: zaprinast antagonism, at 10 µM, stronger effect = higher value.
For orientation: inhibition means the change of the read-out against control, counted positive when it falls. On to `COC(=O)C1=C(C)N=C2SCCC(=O)N2C1c1cc(Br)ccc1OC` (stereo not given), for which the inhibition was -10.8%. The result for `O=C(Nc1nc2ccc(Cl)cc2s1)c1ccc(N2CCCCC2)c([N+](=O)[O-])c1` reads 4.2%; that for `CCCCn1c(=N)n(CC(=O)c2ccc(OC)cc2)c2ccccc21`, -0.5%. The result for `Cc1nc(N2CCC(C)CC2)c2c(C)c(C(=O)Nc3ccc(C(F)(F)F)cc3)sc2n1` reads 25.3%; that for `CNC(=O)/C=C1\NC(C)(C)Cc2c1ccc1ccccc21`, 7.2%.

As to `CC(NC(=O)CN1CCCC1)C12CC3CC(CC(C3)C1)C2` (stereo not given), the inhibition was 1.4%. As to `COc1ccc(CCC(=O)Nc2ccc(Cl)c(S(=O)(=O)N3CCCC3)c2)cc1`, the inhibition is -7.8%. For the compound `CC(C)(C)C(=O)C[n+]1ccccc1`, the inhibition is -9.2%.

For `CC(C)S(=O)(=O)C1=NSC2=NC(=O)/C(=C\c3ccc(-c4cccc(C(=O)O)c4)o3)C(=N)N21`, the inhibition is -1.8%. `Cc1ccc(S(=O)(=O)N[C@@H](Cc2ccccc2)C(=O)N2CCC(C(=O)N[C@@H](CC(C)C)C(=O)O)CC2)cc1`: the inhibition is 1%. As for `O=C(/C=C\c1ccccc1)NCC(=O)N/N=C/c1ccc(O)cc1O`, the figure is 10.7%; as for `Cc1ccccc1C(=O)N1CCCN(C(=O)c2ccccc2C)CC1`, -12.2%; as for `O=C(Cn1cncn1)N/N=C/c1cccnc1`, -13.5%.

For `COc1cc(/C=C(\C#N)c2nc3ccc(C)cc3[nH]2)c([N+](=O)[O-])cc1OC`, the inhibition is 2.2%.

Take `Cc1c(C(=O)Nc2cccc(N(C)S(C)(=O)=O)c2)cccc1[N+](=O)[O-]`: the inhibition was -4.4%. `CN1C2C=C3C(C#N)=C(N)C(C#N)(C#N)[C@@H](c4ccsc4)[C@@H]3C1CC2` (stereo not given in full): the inhibition is -6.4%.

As for `O=S(=O)(Nc1nc2ccccc2nc1Cl)c1ccc(Cl)cc1`, the inhibition is -9.2%. With `Cc1ccccc1COc1ccc2oc(C)c(C(=O)O)c2c1`, the inhibition is -10.4%.

On to `N#Cc1ccccc1NC(=O)CNc1ccccc1N1CCCCC1`, for which the inhibition is 19.6%. Consider `CCn1c2ccccc2c2cc(NC(=O)c3ccc([N+](=O)[O-])cc3)ccc21`, for which the inhibition is -16.2%. Regarding `CCC(=O)Nc1ccc(C(=O)NNC(=O)c2ccc(C)cc2)cc1`, the inhibition is 9.3%.

With `N#Cc1c(C(F)(F)F)cc(-c2cccs2)nc1SCc1cccnc1`, the inhibition is -12.1%. The result for `N#Cc1c(Cl)nc(SCc2ccccc2)nc1-c1ccccc1` reads 10.7%; that for `O=[N+]([O-])c1ccc2[nH]nc(-c3ccccc3)c2c1`, -6.7%; that for `CCCOC(=O)c1ccc(Nc2cc(C)nc3ncnn23)cc1`, 11.5%.

`CCC(Oc1ccc2ccccc2c1)C(=O)O` (stereo not given): the inhibition was 6.8%. As for `N#C/C(=C\c1ccc(N2CCOCC2)o1)c1ccccc1`, the figure is 19.5%; as for `Cc1cc(C)c(S(=O)(=O)N2CCCOC2CNC(=O)C(=O)NCc2cccs2)c(C)c1` (stereo not given), -5.9%. The result for `O=C(CSc1nc(O)c(C2CCCCC2)c(=O)[nH]1)Nc1ccccc1Cl` reads -1.9%. For the compound `CCOc1ccc(CNc2ccc3c(c2)nc(C)n3C)cc1`, the inhibition was 4.9%. On to `COC(=O)c1cnn(-c2ccc(Cl)cc2)c1/C=N/NC(N)=S`, for which the inhibition is 7%. For the compound `Nc1nc2ccc([N+](=O)[O-])cc2[nH]1`, the inhibition is 20.4%.

Take `O=C1/C(=C/c2ccc(O)c([N+](=O)[O-])c2)SC(=S)N1Cc1ccccc1`: the inhibition is 0.6%. As for `CC(C)(C)NC(=O)CN(C(=O)C(=O)Nc1ccc2c(c1)OCCO2)C1CCCC1`, the figure is 15.5%; as for `CC(=O)N1CC=C2C(C#N)=C(N)C(C#N)(C#N)C(CCc3ccccc3)C2C1` (stereo not given), -5.1%.

`COc1ccc(C2CC(c3ccc(F)cc3)=NN2c2ccccc2)cc1OC` (stereo not given): the inhibition is -7.1%. As for `CN1C=CC2=C(C#N)C(N)C(C#N)(C#N)[C@H](c3ccccc3)[C@H]2C1` (stereo not given in full), the figure is 38.1%. For the compound `CC(=O)c1ccc(N2CCN(c3ncc(C(F)(F)F)cc3Cl)CC2)cc1`, the inhibition was -3.2%.

For `CC(CCc1ccccc1)NC(=O)CCN1N=C(c2ccccc2)CCC1=O` (stereo not given), the inhibition is -14.8%. With `CCOC(=O)CCCSc1nc2sc3c(c2c(=O)[nH]1)CCC3`, the inhibition is 1.8%. As to `Cc1ccc(C)c(NC(=O)Nc2ccc3c(c2)OCO3)c1`, the inhibition is -7.8%. The result for `O=C(NC1CCCc2ccccc21)c1cn2ccccc2n1` (stereo not given) reads 13.2%; that for `CC(C)[C@H](Nc1ccc(S(=O)(=O)N2CCOCC2)cc1[N+](=O)[O-])C(=O)OCC(=O)N(C(C)C)C(C)C`, 11.5%.

Consider `COc1cccc(NC(=O)NNC(=O)CCc2ccc(O)c(O)c2)c1`, for which the inhibition was 11.4%.

For `C#CCOCCOCCOCCNc1nc(N2CCN(C(=O)[C@H]([C@@H](C)CC)n3cc(CCCN=C(N)N)nn3)CC2)nc(N2CCN(C(=O)[C@H](Cc3ccc(O)cc3)n3cc(CCO)nn3)CC2)n1`, the inhibition was -6.4%. Consider `O=C(Nc1nc(-c2cccc([N+](=O)[O-])c2)cs1)C(c1ccccc1)c1ccccc1`, for which the inhibition was 0.8%. The result for `COc1ccc(NC(=O)/C(Cl)=C(/Cl)S(=O)Cc2ccc(Cl)cc2)cn1` (stereo not given) reads 3.1%; that for `O=c1c(Cl)c(Cl)cnn1Cc1ccc(F)cc1`, 49.1%; that for `CCc1ccc(/C=C2/SC(=S)N(CCC(=O)Nc3ccc(C(=O)O)cc3)C2=O)cc1`, -13.9%. For `COC(=O)c1sc(S(=O)(=O)N2CCC(C)CC2)c(C(=O)OC)c1C`, the inhibition was 10.9%. Regarding `COC(=O)c1cnn(-c2ccccc2)c1/C=N/NC(=S)Nc1ccccc1`, the inhibition was 35.2%. As for `COc1cc(/C=N/N=C(N)N)ccc1OCc1ccccc1Cl`, the inhibition is -8.2%. As for `CCOC(=O)c1cnn(CCOC(=O)C2CC2)c1NC(=O)C1CC1`, the figure is -5.8%. As for `COc1ccc(C(=O)NNS(=O)(=O)c2ccccc2)cc1`, the figure is -5.9%; as for `CCOc1ccc(C2C(C(=O)c3ccc(C)o3)=C(O)C(=O)N2c2nc(C)c(C(=O)OC)s2)cc1` (stereo not given), 5.8%; as for `O=C(N/N=C/c1cccs1)[C@H]1C[C@@H]1c1ccccc1`, 9.8%. The result for `COc1ccc(NC(=S)N(CCN2CCOCC2)Cc2cc3cc4c(cc3[nH]c2=O)OCO4)cc1` reads -1.5%; that for `COC(=O)c1ccc(CSc2nc(C)nc3c2c(=O)n(C)c(=O)n3C)o1`, -16.8%. With `CC(NC(=O)NC1CCCCC1)c1ccccc1` (stereo not given), the inhibition was 5.6%. As for `CC(C)(C)[C@H]1C=C(C(=O)NCc2nc3ccccc3[nH]2)O[C@@H](OCc2ccc(CO)cc2)C1`, the figure is 9.8%; as for `COCCN(CC(=O)NC1CCCCC1)C(=O)/C=C/C(=O)c1ccc(OC)cc1O`, 15.7%; as for `O=C(CSc1nnc(Cn2c(=O)sc3ccccc32)n1-c1ccccc1)NCC1CCCO1` (stereo not given), 15.8%. As for `CC(=O)c1cccc(NC(=O)/C(=C\c2ccco2)NC(=O)c2ccco2)c1`, the figure is -5.7%; as for `CCN(CC)c1ccc2c(Cl)cc(=O)oc2c1`, 4.5%; as for `CCN1CC=C2C(C#N)=C(N)C(C#N)(C#N)[C@H](c3ccoc3)[C@H]2C1`, 67.4% (active).

As for `CCOC(=O)N1CC=C2C(C#N)=C(N)C(C#N)(C#N)[C@H](c3cccs3)C2C1` (stereo not given in full), the inhibition is 12.4%. Turning to `Cc1c(C(=O)Nc2ccc3c(c2)OCCO3)sc2ncnc(N3CCCCC3C)c12` (stereo not given), the inhibition is 1.3%. Regarding `COc1ccc(/C=C/C(=O)NCC(=O)N/N=C/c2ccc(OC)cc2)cc1`, the inhibition is 9%. In the case of `CC1Sc2ccc(S(=O)(=O)CCC(=O)NCc3ccc(Cl)cc3)cc2NC1=O` (stereo not given), the inhibition is 7.8%. The result for `N#C/C(=C/c1ccc(N2CCCCC2)o1)c1cccc(F)c1` reads 55.7% (active); that for `N#CC1=C(N)C(C#N)(C#N)C(c2cccnc2)C2CN(C(=O)OCc3ccccc3)CC=C12` (stereo not given), 8.1%; that for `O=S(=O)(Nc1nc2ccccc2nc1-[n+]1ccccc1)c1ccc(Cl)cc1`, -1.7%. As for `Cn1ccc(=Nc2ccc(NC(=O)c3ccc(N=c4ccn(C)c5ccc([N+](=O)[O-])cc45)cc3)cc2)cc1`, the figure is 53.5% (active); as for `Cc1ccc(CCNC(=O)CCS(=O)(=O)c2ccc(Br)cc2)cc1`, 3.1%.

For the compound `O=C(CSc1nnc(-c2ccc(F)cc2)o1)c1ccc2c(c1)OCCO2`, the inhibition is 11.5%.

For `CC1=C(C(=O)OCc2ccccc2)C(c2ccccc2Cl)NC(=O)N1CCCCCC(=O)O` (stereo not given), the inhibition is 0.1%.

With `COC(=O)c1sc(NC(=O)CSc2nnc(Cn3nnc4ccccc43)n2C)nc1C`, the inhibition was 5.3%. The result for `Cc1ccc(S(=O)(=O)N(C)c2ccc(C(=O)NCCc3ccccc3)cc2)cc1` reads 3.9%; that for `O=C(c1cc(-c2ccccc2Cl)nc2ccccc12)N1CCOCC1`, 10.1%.

On to `CC(C)C1=NN2C(=N)CC(=O)N=C2S1`, for which the inhibition is -12.3%. The result for `COc1ccc(N=C2S/C(=C\c3ccc(OCC(=O)O)cc3)C(=O)N2CCc2c[nH]c3ccccc23)cc1` reads -10.9%; that for `COC(=O)c1sc(N2C(=O)C(O)=C(C(=O)c3ccc(C)o3)C2c2ccc(F)cc2)nc1C` (stereo not given), 100% (active); that for `CN1CC=C2C(C#N)=C(N)C(C#N)(C#N)[C@H](c3cccc(Cl)c3)C2C1` (stereo not given in full), 101% (active). As to `COc1cccc(CN2CCN(Cc3cccc4nonc34)CC2CCO)c1` (stereo not given), the inhibition was 8.1%.

With `COc1ccc(/C=N/n2cnc3c([nH]c4ccc(C)cc43)c2=O)cc1CN1CCCC1`, the inhibition was 1.2%.

For the compound `Cc1[nH][nH]c(=O)c1N=Nc1ccc(Cl)cc1`, the inhibition was -3.2%. As for `CCOc1ccc(/C=C/C(=O)c2ccccc2)cc1`, the figure is 7%. The result for `CCC(C)[C@H](NC(=O)N1CCn2c1nc1ccccc12)C(=O)NCC1CCCO1` (stereo not given in full) reads -10.9%; that for `NC1=NC(=O)C2(COC(c3cccnc3)OC2)S1` (stereo not given), -12.6%. The result for `Cc1ccc(C(=O)C(C)OC(=O)c2cc3cc([N+](=O)[O-])ccc3oc2=O)cc1` (stereo not given) reads -8.8%.
